Data reported in PubChem BioAssay (NCATS).
Calls of active or inactive are those of the source. No rule for the calls is given here.

These compounds were tested on HIV-1 nucleocapsid protein NCp7 (binding to TG oligonucleotide) (assay: HIV Nucleocapsid (AID 346;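 also: potency is for inhibitors that block NC binding and lower polarization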)). Conditions: HIV-1 NC / fluorescein-TGTGTGTG probe, fluorescence polarization.
Method: NCGC Assay Overview: HIV-1 nucleocapsid protein (HIV-1 NC) is a small (6.5 kDa) basic zinc-finger protein which participates in packaging of viral genomic RNA. The spacing and metal-chelating residues (3 Cys, 1 His) of the Cys-X2-Cys-X4-His-X4-Cys Zn fingers are conserved among all known retroviruses (J. Med. Chem. 1998, 41, 1371-1381). HIV-1 NC was assayed for its binding to the consensus sequence single-stranded 5'-TGTGTGTG. […] High salt was included to increase the stringency of binding and inhibitor screen. Reducing agents and zinc were present to stabilize the nucleocapsid zinc-finger protein.
NCGC Assay Protocol Summary: Buffer. Hepes pH 7.5, 250mM NaCl, 1uM ZnCl2. 0.004% polyethylene glycol 20000. TCEP (100 uM) and 2-Mercaptoethanol (5 mM), added fresh the day of the experiment. Reagents/Controls. 10 nM TG4xF only in columns 3 and 4 as negative control. 10 nM TG4xF/100 nM HIV-1 NC in columns 1, 2, 5-48. Titration of control compound NSC-13778 (from 20 mM, then 1:2) pin-transferred to column 2. Assay Steps. Two uL of reagents were dispensed to 1536-well Kalypsys black plates. The plates were centrifuged for 1 min at 1000 rpm. Compounds and controls (20 nL) were transferred via Kalypsys PinTool. The plates were incubated for 1 hr at room temperature, and then read on ViewLux (Perkin-Elmer). High-throughput CCD imager using fluorescein polarization filter set and 45 seconds exposure time.
Potency is read from the fitted curve at half-maximal effect.

Structure (SMILES) | Potency
Cc1noc(C)c1C(=O)N1CCC2(CCCN(CC(C)C)C2)CC1 | > 4 µM (inactive)
CN1CCC2(CC1)CCN(C(=O)Oc1ccccc1)CC2 | > 20 µM (inactive)
O=C(c1cnccn1)N1CCC2(CC1)CN(Cc1ccncc1)C2 | > 20 µM (inactive)
c1ccc(N2CC3(CCNCC3)C2)nc1 | > 20 µM (inactive)
c1cnc(N2CCC3(CCNCC3)CC2)nc1 | > 20 µM (inactive)
c1ccc(N2CC[C@@]3(CCCNC3)C2)nc1 | > 20 µM (inactive)
O=C(Oc1ccccc1)N1CCC2(CCCN(Cc3nccs3)C2)CC1 | > 20 µM (inactive)
c1ccc(N2CC3(CCNCC3)C2)cc1 | > 20 µM (inactive)
c1ccc(CN2CC[C@@]3(CCCNC3)C2)cc1 | > 20 µM (inactive)
O=C(Nc1cccc(F)c1)N1CC[C@@]2(CCCN(C(=O)Oc3ccccc3)C2)C1 | > 20 µM (inactive)
O=C(c1csnn1)N1CCC[C@@]2(CCN(Cc3ccncc3)C2)C1 | > 20 µM (inactive)
O=C(Oc1ccccc1)N1CCC2(CCCN(Cc3ccccc3)C2)CC1 | > 20 µM (inactive)
c1ccc(N2CCCC3(CCNCC3)C2)cc1 | > 20 µM (inactive)
Cc1nc2cnc(N3CCNCC3)nc2n(C)c1=O | > 20 µM (inactive)
CN1CCN(c2ncc3ncc(=O)n(C)c3n2)CC1 | > 20 µM (inactive)
O=C(Nc1cccc(F)c1)N1CC2(CCN(C(=O)Oc3ccccc3)CC2)C1 | > 20 µM (inactive)
N#Cc1ccc(CN2CCCC3(CCN(C(=O)Oc4ccccc4)CC3)C2)cc1 | > 20 µM (inactive)
COc1ccccc1CN1CC[C@@]2(CCCN(C(=O)Oc3ccccc3)C2)C1 | > 20 µM (inactive)
c1ccc(N2CCCC3(CCNCC3)C2)nc1 | > 20 µM (inactive)
c1cc(N2CCCC3(CCNCC3)C2)ccn1 | > 20 µM (inactive)

Structure (SMILES) | Potency
CC(C)CN1CCCC2(CCN(C(=O)Oc3ccccc3)CC2)C1 | > 20 µM (inactive)
COc1ccc(NC(=O)N2CCCC3(CCN(C(=O)Oc4ccccc4)CC3)C2)cc1 | > 20 µM (inactive)
Cc1noc(C)c1C(=O)N1CCC[C@@]2(CCN(CC(C)C)C2)C1 | > 20 µM (inactive)
CN1CCC2(CC1)CCN(C(=O)c1ccco1)CC2 | > 20 µM (inactive)
O=C(Nc1ccccc1)N1CCC2(CC1)CCN(C(=O)Oc1ccccc1)CC2 | > 20 µM (inactive)
CC(C)CN1CC[C@@]2(CCCN(C(=O)c3ccncc3)C2)C1 | > 20 µM (inactive)
N#Cc1cccc(NC(=O)N2CC[C@@]3(CCCN(C(=O)Oc4ccccc4)C3)C2)c1 | > 4 µM (inactive)
c1cc(CN2CCC3(CCNCC3)CC2)ccn1 | > 20 µM (inactive)
CS(=O)(=O)N1CCC2(CC1)CN(Cc1ccncc1)C2 | > 20 µM (inactive)
CC(C)CN1CCC2(CC1)CCN(C(=O)Oc1ccccc1)CC2 | > 20 µM (inactive)
CN1CCCC2(CCN(C(=O)Oc3ccccc3)CC2)C1 | > 20 µM (inactive)
O=C(Oc1ccccc1)N1CCC2(CCN(Cc3ccccc3)CC2)CC1 | > 20 µM (inactive)
CC(C)CN1CC[C@@]2(CCCN(C(=O)Oc3ccccc3)C2)C1 | > 20 µM (inactive)
CC(C)NC(=O)N1CCC2(CCNCC2)CC1 | > 20 µM (inactive)
O=C(c1ccncc1)N1CCC2(CC1)CN(Cc1ccccc1)C2 | > 20 µM (inactive)
c1ccc(N2CCC3(CCNCC3)CC2)cc1 | > 20 µM (inactive)
Clc1ccccc1-c1cncnc1NCCc1cnc[nH]1 | > 20 µM (inactive)
c1csc(CN2CCC3(CCNCC3)CC2)n1 | > 20 µM (inactive)
CC(C)CN1CC2(CCN(C(=O)Oc3ccccc3)CC2)C1 | > 20 µM (inactive)
N#Cc1ccc(CN2CC3(CCNCC3)C2)cc1 | > 20 µM (inactive)
